# In the supplement of paper PMC4466140:
# How the values were obtained:
# Assay in all cases: SPOT peptide array binding signal intensity (averaged, normalized) (arbitrary units (background-subtracted, floor 0; scale differs between SH3 domains)); higher = stronger binding of the SH3 domain to the peptide
# AgAbp1 = biological target: AgAbp1
# Procedure, shortened: (§1)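 SH3 domains from four yeast species were expressed as GST fusions in E. coli BL21(DE3) and purified on glutathione Sepharose. Each was incubated at 10 μg/ml overnight at 4°C in TBS-based blocking buffer on cellulose membranes bearing synthetic 15-mer peptides, in which serines replaced cysteines. Bound protein was detected with anti-GST antibody, an HRP anti-mouse secondary and luminol, then imaged and quantified with Genespotter. The binding signal is the normalized, background-subtracted spot intensity averaged over replicates, in arbitrary units that are not the same from one domain to another.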
# AgBbc1 = biological target: AgBbc1
# Procedure, shortened: as §1
# AgBem1-D1 = biological target: AgBem1-D1
# Procedure, shortened: as §1
# AgBzz1-D1 = biological target: AgBzz1-D1
# Procedure, shortened: as §1
# AgBzz1-D2 = biological target: AgBzz1-D2
# Procedure, shortened: as §1
# AgCyk3 = biological target: AgCyk3
# Procedure, shortened: as §1
# AgFus1 = biological target: AgFus1
# Procedure, shortened: as §1
# AgHof1 = biological target: AgHof1
# Procedure, shortened: as §1
# AgHse1 = biological target: AgHse1
# Procedure, shortened: as §1
# AgLsb1 = biological target: AgLsb1
# Procedure, shortened: as §1
# AgLsb4 = biological target: AgLsb4
# Procedure, shortened: as §1
# AgMyo5 = biological target: AgMyo5
# Procedure, shortened: as §1
# AgNbp2 = biological target: AgNbp2
# Procedure, shortened: as §1
# AgRvs167 = biological target: AgRvs167
# Procedure, shortened: as §1
# AgSho1 = biological target: AgSho1
# Procedure, shortened: as §1
# AgSla1-D1-D2 = biological target: AgSla1-D1-D2
# Procedure, shortened: as §1
# AgSla1-D3 = biological target: AgSla1-D3
# Procedure, shortened: as §1
# CaAbp1-D1 = biological target: CaAbp1-D1
# Procedure, shortened: as §1
# CaAbp1-D2 = biological target: CaAbp1-D2
# Procedure, shortened: as §1
# CaBbc1 = biological target: CaBbc1
# Procedure, shortened: as §1
# CaBem1-D1 = biological target: CaBem1-D1
# Procedure, shortened: as §1
# CaBzz1-D1 = biological target: CaBzz1-D1
# Procedure, shortened: as §1
# CaBzz1-D2 = biological target: CaBzz1-D2
# Procedure, shortened: as §1
# CaCyk3 = biological target: CaCyk3
# Procedure, shortened: as §1
# CaFus1 = biological target: CaFus1
# Procedure, shortened: as §1
# CaHof1 = biological target: CaHof1
# Procedure, shortened: as §1
# CaHse1 = biological target: CaHse1
# Procedure, shortened: as §1
# CaLsb1 = biological target: CaLsb1
# Procedure, shortened: as §1
# CaLsb4 = biological target: CaLsb4
# Procedure, shortened: as §1
# CaMyo5 = biological target: CaMyo5
# Procedure, shortened: as §1
# CaNbp2 = biological target: CaNbp2
# Procedure, shortened: as §1
# CaRvs167 = biological target: CaRvs167
# Procedure, shortened: as §1
# CaRvs167-3 = biological target: CaRvs167-3
# Procedure, shortened: as §1
# CaSho1 = biological target: CaSho1
# Procedure, shortened: as §1
# CaSla1-D1-D2 = biological target: CaSla1-D1-D2
# Procedure, shortened: as §1
# CaSla1-D3 = biological target: CaSla1-D3
# Procedure, shortened: as §1
# ScAbp1 = biological target: ScAbp1
# Procedure, shortened: as §1
# ScBbc1 = biological target: ScBbc1
# Procedure, shortened: as §1
# ScBem1-D1 = biological target: ScBem1-D1
# Procedure, shortened: as §1
# ScBzz1-D1 = biological target: ScBzz1-D1
# Procedure, shortened: as §1
# ScBzz1-D2 = biological target: ScBzz1-D2
# Procedure, shortened: as §1
# ScCyk3 = biological target: ScCyk3
# Procedure, shortened: as §1
# ScFus1 = biological target: ScFus1
# Procedure, shortened: as §1
# ScHof1 = biological target: ScHof1
# Procedure, shortened: as §1
# ScHse1 = biological target: ScHse1
# Procedure, shortened: as §1
# ScLsb1 = biological target: ScLsb1
# Procedure, shortened: as §1
# ScLsb2 = biological target: ScLsb2
# Procedure, shortened: as §1
# ScLsb3 = biological target: ScLsb3
# Procedure, shortened: as §1
# ScLsb4 = biological target: ScLsb4
# Procedure, shortened: as §1
# ScMyo3 = biological target: ScMyo3
# Procedure, shortened: as §1
# ScMyo5 = biological target: ScMyo5
# Procedure, shortened: as §1
# ScNbp2 = biological target: ScNbp2
# Procedure, shortened: as §1
# ScPex13 = biological target: ScPex13
# Procedure, shortened: as §1
# ScRvs167 = biological target: ScRvs167
# Procedure, shortened: as §1
# ScSho1 = biological target: ScSho1
# Procedure, shortened: as §1
# ScSla1-D1-D2 = biological target: ScSla1-D1-D2
# Procedure, shortened: as §1
# ScSla1-D3 = biological target: ScSla1-D3
# Procedure, shortened: as §1
# SpAbp1-D1 = biological target: SpAbp1-D1
# Procedure, shortened: as §1
# SpBbc1 = biological target: SpBbc1
# Procedure, shortened: as §1
# SpBzz1-D1 = biological target: SpBzz1-D1
# Procedure, shortened: as §1
# SpBzz1-D2 = biological target: SpBzz1-D2
# Procedure, shortened: as §1
# SpCyk3 = biological target: SpCyk3
# Procedure, shortened: as §1
# SpHof1 = biological target: SpHof1
# Procedure, shortened: as §1
# SpHof1-2 = biological target: SpHof1-2
# Procedure, shortened: as §1
# SpHof1-3 = biological target: SpHof1-3
# Procedure, shortened: as §1
# SpHse1 = biological target: SpHse1
# Procedure, shortened: as §1
# SpLsb1 = biological target: SpLsb1
# Procedure, shortened: as §1
# SpLsb4 = biological target: SpLsb4
# Procedure, shortened: as §1
# SpMyo1 = biological target: SpMyo1
# Procedure, shortened: as §1
# SpNbp2 = biological target: SpNbp2
# Procedure, shortened: as §1
# SpPex13 = biological target: SpPex13
# Procedure, shortened: as §1
# SpRvs167 = biological target: SpRvs167
# Procedure, shortened: as §1
# SpSla1-D1-D2 = biological target: SpSla1-D1-D2
# Procedure, shortened: as §1
# SpSla1-D3 = biological target: SpSla1-D3
# Procedure, shortened: as §1
binder,measurement,setting,value
GKFIPSRPAPKPPSS,SPOT peptide array binding signal intensity,AgAbp1,978
same,SPOT peptide array binding signal intensity,AgBbc1,1050
same,SPOT peptide array binding signal intensity,AgBem1-D1,328
same,SPOT peptide array binding signal intensity,AgBzz1-D1,46
same,SPOT peptide array binding signal intensity,AgBzz1-D2,37
same,SPOT peptide array binding signal intensity,AgCyk3,2
same,SPOT peptide array binding signal intensity,AgFus1,≤ 0
same,SPOT peptide array binding signal intensity,AgHof1,51.8
same,SPOT peptide array binding signal intensity,AgHse1,8
same,SPOT peptide array binding signal intensity,AgLsb1,218
same,SPOT peptide array binding signal intensity,AgLsb4,19
same,SPOT peptide array binding signal intensity,AgMyo5,1850
same,SPOT peptide array binding signal intensity,AgNbp2,4160
same,SPOT peptide array binding signal intensity,AgRvs167,2.83
same,SPOT peptide array binding signal intensity,AgSho1,17
same,SPOT peptide array binding signal intensity,AgSla1-D1-D2,35
same,SPOT peptide array binding signal intensity,AgSla1-D3,9.25
same,SPOT peptide array binding signal intensity,CaAbp1-D1,922
same,SPOT peptide array binding signal intensity,CaAbp1-D2,764
same,SPOT peptide array binding signal intensity,CaBbc1,1370
same,SPOT peptide array binding signal intensity,CaBem1-D1,2020
same,SPOT peptide array binding signal intensity,CaBzz1-D1,1860
same,SPOT peptide array binding signal intensity,CaBzz1-D2,808
same,SPOT peptide array binding signal intensity,CaCyk3,88.5
same,SPOT peptide array binding signal intensity,CaFus1,54.5
same,SPOT peptide array binding signal intensity,CaHof1,0.5
same,SPOT peptide array binding signal intensity,CaHse1,≤ 0
same,SPOT peptide array binding signal intensity,CaLsb1,≤ 0
same,SPOT peptide array binding signal intensity,CaLsb4,53
same,SPOT peptide array binding signal intensity,CaMyo5,24
TTNRGPPPLPPRANV,SPOT peptide array binding signal intensity,AgAbp1,2
same,SPOT peptide array binding signal intensity,AgBbc1,301
same,SPOT peptide array binding signal intensity,AgBem1-D1,53.5
same,SPOT peptide array binding signal intensity,AgBzz1-D1,385
same,SPOT peptide array binding signal intensity,AgBzz1-D2,144
same,SPOT peptide array binding signal intensity,AgCyk3,6
same,SPOT peptide array binding signal intensity,AgFus1,≤ 0
same,SPOT peptide array binding signal intensity,AgHof1,398
same,SPOT peptide array binding signal intensity,AgHse1,35.5
same,SPOT peptide array binding signal intensity,AgLsb1,513
same,SPOT peptide array binding signal intensity,AgLsb4,4310
same,SPOT peptide array binding signal intensity,AgMyo5,394
same,SPOT peptide array binding signal intensity,AgNbp2,4.5
same,SPOT peptide array binding signal intensity,AgRvs167,1710
same,SPOT peptide array binding signal intensity,AgSho1,≤ 0
same,SPOT peptide array binding signal intensity,AgSla1-D1-D2,≤ 0
same,SPOT peptide array binding signal intensity,AgSla1-D3,4
same,SPOT peptide array binding signal intensity,CaAbp1-D1,19
same,SPOT peptide array binding signal intensity,CaAbp1-D2,≤ 0
same,SPOT peptide array binding signal intensity,CaBbc1,590
same,SPOT peptide array binding signal intensity,CaBem1-D1,28
same,SPOT peptide array binding signal intensity,CaBzz1-D1,6090
same,SPOT peptide array binding signal intensity,CaBzz1-D2,2120
same,SPOT peptide array binding signal intensity,CaCyk3,10.5
same,SPOT peptide array binding signal intensity,CaFus1,22.5
same,SPOT peptide array binding signal intensity,CaHof1,101
same,SPOT peptide array binding signal intensity,CaHse1,73
same,SPOT peptide array binding signal intensity,CaLsb1,9
same,SPOT peptide array binding signal intensity,CaLsb4,4530
same,SPOT peptide array binding signal intensity,CaMyo5,6.25
same,SPOT peptide array binding signal intensity,CaNbp2,35
same,SPOT peptide array binding signal intensity,CaRvs167,1980
same,SPOT peptide array binding signal intensity,CaRvs167-3,≤ 0
same,SPOT peptide array binding signal intensity,CaSho1,0.5
same,SPOT peptide array binding signal intensity,CaSla1-D1-D2,436
same,SPOT peptide array binding signal intensity,CaSla1-D3,1.5
same,SPOT peptide array binding signal intensity,ScAbp1,12
same,SPOT peptide array binding signal intensity,ScBbc1,74
same,SPOT peptide array binding signal intensity,ScBem1-D1,6
same,SPOT peptide array binding signal intensity,ScBzz1-D1,144
same,SPOT peptide array binding signal intensity,ScBzz1-D2,8
same,SPOT peptide array binding signal intensity,ScCyk3,1
same,SPOT peptide array binding signal intensity,ScFus1,≤ 0
same,SPOT peptide array binding signal intensity,ScHof1,272
same,SPOT peptide array binding signal intensity,ScHse1,21.5
same,SPOT peptide array binding signal intensity,ScLsb1,576
same,SPOT peptide array binding signal intensity,ScLsb2,583
same,SPOT peptide array binding signal intensity,ScLsb3,6820
same,SPOT peptide array binding signal intensity,ScLsb4,3960
same,SPOT peptide array binding signal intensity,ScMyo3,492
same,SPOT peptide array binding signal intensity,ScMyo5,277
same,SPOT peptide array binding signal intensity,ScNbp2,43
same,SPOT peptide array binding signal intensity,ScPex13,2050
same,SPOT peptide array binding signal intensity,ScRvs167,2870
same,SPOT peptide array binding signal intensity,ScSho1,128
same,SPOT peptide array binding signal intensity,ScSla1-D1-D2,255
same,SPOT peptide array binding signal intensity,ScSla1-D3,15.2
same,SPOT peptide array binding signal intensity,SpAbp1-D1,41.5
same,SPOT peptide array binding signal intensity,SpBbc1,106
same,SPOT peptide array binding signal intensity,SpBzz1-D1,3230
same,SPOT peptide array binding signal intensity,SpBzz1-D2,11
same,SPOT peptide array binding signal intensity,SpCyk3,16
same,SPOT peptide array binding signal intensity,SpHof1,15.2
same,SPOT peptide array binding signal intensity,SpHof1-2,42.8
same,SPOT peptide array binding signal intensity,SpHof1-3,344
same,SPOT peptide array binding signal intensity,SpHse1,≤ 0
same,SPOT peptide array binding signal intensity,SpLsb1,1680
same,SPOT peptide array binding signal intensity,SpLsb4,4080
same,SPOT peptide array binding signal intensity,SpMyo1,853
same,SPOT peptide array binding signal intensity,SpNbp2,≤ 0
same,SPOT peptide array binding signal intensity,SpPex13,7
same,SPOT peptide array binding signal intensity,SpRvs167,2550
same,SPOT peptide array binding signal intensity,SpSla1-D1-D2,1
same,SPOT peptide array binding signal intensity,SpSla1-D3,≤ 0
